High-throughput results as filed in PubChem BioAssay.
Sampled rows, rich in hits. Any-hit rate of the full collection: about 3.1%.
dFosB activator – activators of mouse delta FosB homodimer; 340,000 tested, 0.99% active; purified delta FosB, TAMRA-CDK5 oligo fluorescence polarization; percent of positive-control signal above neutral wells; activation, % at 25 µM;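 active means mean activation above about 17%, with every replicate also reaching it, limit read from the data, passing the limit was not always enough; inconclusive means only one of the two conditions met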
Target sequence (P13346 whole entry, looked up): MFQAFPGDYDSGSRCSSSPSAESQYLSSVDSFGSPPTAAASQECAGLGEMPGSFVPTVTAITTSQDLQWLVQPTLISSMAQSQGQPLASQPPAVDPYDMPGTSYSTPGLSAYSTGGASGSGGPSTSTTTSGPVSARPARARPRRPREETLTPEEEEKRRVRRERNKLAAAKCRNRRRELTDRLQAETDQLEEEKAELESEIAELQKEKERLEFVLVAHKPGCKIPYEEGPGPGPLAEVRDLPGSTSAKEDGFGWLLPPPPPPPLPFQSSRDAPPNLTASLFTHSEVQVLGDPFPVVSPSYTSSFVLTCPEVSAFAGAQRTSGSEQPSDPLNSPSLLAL
RAD54 inh – blocks human RAD54 Holliday junction branch migration; Q92698; FAM/BHQ fluorescence; inhibition, % at 10.4 µM; 360,000 tested, 0.14% active;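 active means mean normalized replicate activity at least 40 and at least half of replicates scoring 40 or more; inconclusive means only one of the two criteria met; inactive means mean below 40 and under half of replicates reaching 40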;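 further: 0% = median of neutral control wells and 100% = median of positive control wells; inhibitors cause a drop in the FAM fluorescence signal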
RAD52 inh – RAD52 (human) annealing inhibition | recombinant RAD52 DNA annealing, FRET fluorescence | AID 651710 | inhibition, % at 18.7 µM | 360,000 tested, 0.46% active | P43351;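 active means every replicate showing at least 50% inhibition; inconclusive means mean inhibition at least 50% but not in every replicate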
INS-1E GSIS act – primary screen for activators of insulin secretion dependent on glucose, INS-1E cells, GLuc reporter luminescence. INS-1E GLuc reporter insulin secretion, 2-3 h. activation, % at 16.6 µM. 370,000 tested, 0.61% active. AID 743287;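 active means lowest replicate activation of at least 40%, so every replicate reaches that level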;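 further: 0% = median of neutral control wells and 100% = median of IBMX positive control wells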
AF4-AF9 inh – MLL-AF4/AF9 protein interaction inhibition; AlphaScreen, biotin-AF4 peptide binding to FLAG-AF9; inhibition, % at 10 µM; 350,000 tested, 0.47% active; AID 651704;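 active means every replicate reaching a set inhibition limit, whatever the replicate mean, cut at about 25% in these data; inconclusive means mean inhibition reaches that limit but some replicates miss it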;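 further: 0% = plate neutral control median and 100% = total signal loss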
DENV2 CPE rescue – DENV2-induced cell death inhibition. 350,000 tested, 1.7% active. AID 651640. DENV2-infected cells, cytopathic effect rescue, plate reader. CPE inhibition, % at 9.99 µM; in the data active means CPE inhibition above about 20%, passing the limit was not always enough; inconclusive means no clear call, values can overlap the other calls; tested in BHK-21 cells;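 further: 0% = median of neutral control wells and 100% = median of positive control wells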
Active calls of the source: *; u = inconclusive; x = no result shown; ! = not active in a repeat.

SMILES	dFosB activator	RAD54 inh	RAD52 inh	INS-1E GSIS act	AF4-AF9 inh	DENV2 CPE rescue
CCCC#Cc1ccc([C@H]2[C@H](CO)N3CCCCN(CC4CCOCC4)C[C@@H]23)cc1	x	-10	6	-10	6	56*
CO[C@@H]1CC[C@H]2CCN(C)C(=O)[C@H](C)N(C)C(=O)c3cc(C#N)ccc3OC[C@@H]1O2	x	7	-6	4	0	3
Cc1cccc(C(=O)Nc2nnc(-c3ccc(C(C)(C)C)cc3)s2)c1	-7	-4	x	x	x	x
C[C@H](CO)N1C[C@H](C)[C@H](CN(C)Cc2ccc3c(c2)OCO3)Oc2ccc(NS(=O)(=O)c3cccs3)cc2CC1=O	x	6	-3	-5	2	-4
C[C@H]1CN([C@@H](C)CO)C(=O)c2cc(NS(=O)(=O)c3cccs3)ccc2O[C@H]1CN(C)Cc1ccc(C(=O)O)cc1	x	-1	21	7	-2	3
C[C@@H]1CN([C@H](C)CO)C(=O)c2cc(NC(=O)Nc3ccc(F)cc3)ccc2O[C@H]1CN(C)Cc1ccncc1	x	0	9	5	-5	37*
OC(CSc1nnnn1-c1ccccc1)Cn1c2ccccc2c2ccccc21 (stereo unspecified)	x	x	-12	-9	-2	21*
COc1ccc(OC)c(NC(=O)c2cc3c(Cl)nc4ccccc4c3s2)c1	-3	x	x	52*	x	x
C[C@@H]1CN([C@H](C)CO)C(=O)Cc2cc(NC(=O)Cn3cnnn3)ccc2O[C@H]1CN(C)S(=O)(=O)c1ccc(F)cc1	x	7	-5	22	1	-2
O=C(/C=C/c1ccc(Cl)cc1)NC(=S)Nc1ccccc1C(=O)O	-3	x	-24	-51	-1	23*
C[C@H]1CN([C@@H](C)CO)C(=O)c2cccc(NC(=O)Nc3cccc4ccccc34)c2O[C@@H]1CN(C)S(=O)(=O)c1cn(C)cn1	x	-1	20	5	-7	-3
COc1cc(CN2CCC(n3nccc3NC(=O)C3CCOC3)CC2)ccc1F (stereo unspecified)	-2	6	-6	45*	0	-6
COc1ccc2c3c(n(C)c2c1)[C@@H](CO)N(C(=O)C1CCCC1)CC31CCN(C(=O)Nc2cccc(F)c2)CC1	x	x	4	-10	1	-7
O=C1CN(S(=O)(=O)Cc2ccccc2)C[C@H]2[C@H](c3ccc(C#Cc4ccc(F)cc4)cc3)[C@@H](CO)N12	x	x	7	-10	-2	38*
OCc1nnc2c3ccccc3c(-c3ccccc3)nn12	-11	-3	-2	41*	4	x
CCC(=O)N1C[C@H](C)[C@@H](OC)CN(C)C(=O)c2cc(NC(=O)NC3CCCC3)ccc2OC[C@H]1C	x	x	15	8	-11	43*
O=C(Cn1cnc2c(nnn2-c2cccc(F)c2)c1=O)Nc1ccc2c(c1)OCCO2	u	3	-3	15	-1	-4
COc1cc(OC)c(-c2sc(Nc3ccccc3)n[n+]2-c2ccc(F)cc2)cc1OC	0	6	13	x	3	-1
O=C(NCC[C@@H]1CC[C@@H](NC(=O)C2CCCC2)[C@@H](CO)O1)c1cc(Cl)cc(Cl)c1	x	8	-7	-3	0	21*
CO[C@@H]1CN(C)C(=O)c2ccc(NC(C)=O)cc2OC[C@@H](C)N(C(=O)c2cccnc2)C[C@H]1C	x	-3	-26	10	2	2
COc1ccc(NC(=O)C2CCC(CNS(=O)(=O)c3cccs3)CC2)cc1OC (stereo unspecified)	-1	x	-14	15	-1	31*
Cc1ccc(S(=O)(=O)Nc2ccc3c(c2)CC(=O)N([C@H](C)CO)C[C@H](C)[C@@H](CN(C)C(=O)Nc2ccccc2)O3)cc1	x	-9	-12	17	-2	-8
CN1[C@@H]2Cn3c(cccc3=O)[C@H]1[C@@H](C(=O)NCC1CCCCC1)[C@@H]2CO	x	-11	-4	10	-2	4
C[C@@H]1CN([C@H](C)CO)C(=O)c2cc(N(C)C)ccc2O[C@@H](C)CCCCO[C@@H]1CN(C)Cc1ccc(C(F)(F)F)cc1	x	1	-13	-14	35*	-11
COc1ccccc1C#Cc1ccc2c(c1)[C@@H]1[C@@H](CCN1C(=O)c1ccccc1)[C@@H](CO)N2	x	4	-6	16	-2	-5
SMILES	dFosB activator	RAD54 inh	RAD52 inh	INS-1E GSIS act	AF4-AF9 inh	DENV2 CPE rescue
CS(=O)(=O)N1CCN(c2ccc(NC(=O)c3ccc(-c4ccc(Cl)cc4)o3)cc2)CC1	-15	x	x	80*	x	x
CO[C@@H]1CN(C)C(=O)c2ccc(NC(=O)CC(F)(F)F)cc2OC[C@@H](C)N(C(=O)C2CCOCC2)C[C@@H]1C	x	x	-83	6	-3	24*
COc1ccc(-n2c3c(c(=O)[nH]c2=O)C(NS(=O)(=O)c2ccc(Cl)cc2)(C(F)(F)F)C(=O)N3)cc1 (stereo unspecified)	1	1	-10	55*	-13	6
CCC(=O)N1C[C@@H](C)[C@H](OC)CN(C)C(=O)c2cc(NC(=O)c3ccc(F)cc3)ccc2OC[C@H]1C	x	0	8	-7	0	-17
Cc1noc(C)c1NC(=O)N(C)C[C@@H]1Oc2c(cccc2N(C)C)C(=O)N([C@H](C)CO)C[C@H]1C	x	-12	5	14	-11	-7
C[C@@H]1CN([C@H](C)CO)C(=O)c2cccc(NC(=O)Nc3ccc(F)cc3)c2O[C@H]1CN(C)Cc1ccncc1	x	1	5	6	-3	u
C/C=C/c1ccc([C@H]2[C@@H](CO)N3C(=O)CN(Cc4ccc(C)cc4)C[C@@H]23)cc1	x	x	-3	4	4	7
C[C@@H]1CN([C@H](C)CO)C(=O)Cc2cc(NC(=O)CCN3CCOCC3)ccc2O[C@H]1CN(C)Cc1ccc(Oc2ccccc2)cc1	x	-1	12	-24	5	4
C[C@@H]1CCCCO[C@@H](CN(C)S(C)(=O)=O)[C@@H](C)CN([C@H](C)CO)C(=O)c2cc(NC(=O)c3ccccc3)ccc2O1	x	-4	2	8	-1	85*
CCC(=O)N(C)C[C@H]1Oc2cc(-c3ccncc3)ccc2S(=O)(=O)N([C@@H](C)CO)C[C@@H]1C	x	3	4	24	0	-6
COc1ccc2c3c(n(C)c2c1)[C@H](CO)N(C(=O)C1CCCC1)CC31CCN(C(=O)Nc2cccc(F)c2)CC1	x	x	8	-18	-1	28*
CC(C)NC(=O)N1CC(=O)N2[C@H](CO)[C@H](c3ccc(C#CCN(C)C)cc3)[C@@H]2C1	x	x	-10	21	-1	23*
O=C(Cn1cnc2c(OCc3ccccc3)ncnc21)NCc1ccccc1	-2	3	-2	-5	4	-1
O=C(N/N=C/c1ccc(Cl)cc1Cl)c1ccc2nc[nH]c2c1	1	12	-7	18	3	-4
COc1cccc(OC)c1OCCCCCCN1CCN(C)CC1	-12	1	6	7	-24	5
CCOC(=O)[C@]12CCC=C1N(Cc1ccc3c(c1)OCO3)C(=O)[C@H](CC(=O)NCCCCc1ccccc1)C2	x	x	-6	x	2	0
